Results filed as inconclusive are left out. Active and inactive are the calls of the source. Unless noted, calls follow the shape of the dose curve; as a rule, active = well fitted curve in the direction sought with a large enough effect in the repeat runs; inconclusive = weak or mixed curves; inactive = no such curve, though single readings can be large; an effect the other way counts as inactive or inconclusive.

Test [1] can be described thus: A CellTox Green Cytotoxicity Assay to monitor cytotoxicity in HepG2 cells - 24 hour (AID 1224878). Also: nearly all actives have a fitted effect of over 45% in size. The essentials: (§1)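 HepG2 cells were seeded together with the CellTox Green dye at 600 cells/well, left 5 h at 37 C/5% CO2, then given compounds in DMSO. Fluorescence from dye bound to dead-cell DNA was read repeatedly over 40 h of treatment at 37 C.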
The nature of test [2]: A CellTox Green Cytotoxicity Assay to monitor cytotoxicity in HepG2 cells - 40 hour (AID 1224879). Also: nearly all actives have a fitted effect of over 40% in size. The gist of the method: as §1
Test [3] can be described thus: qHTS RealTime-Glo MT Cell Viability Assay in HEK293 cells - 0 hour (AID 1224880). Also: top concentration of the series differs between compounds; nearly all actives have a fitted effect of over 45% in size. The gist of the method: (§2)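 HEK293 cells mixed with RealTime-Glo reagents (NanoLuc plus cell-permeant prosubstrate) at 600 cells/well, preincubated 5 h at 37 C/5% CO2, then given 23 nL compound in DMSO. Nonlytic luminescence from viable cells was read at 0, 8, 16, 24, 32 and 40 h.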
On the technique in general: In qHTS, concentration-response curves come from the screen itself.

Test [4] in a line: A CellTox Green Cytotoxicity Assay to monitor cytotoxicity in HEK293 cells - 32 hour (AID 1224881). Also: nearly all actives have a fitted effect of over 40% in size. The gist of the method:
(§3)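 HEK293 cells premixed with CellTox Green dye were seeded at 600 cells/well and left 5 h at 37 C/5% CO2 before pin transfer of 23 nL compound in DMSO. Fluorescence from dye bound to dead-cell DNA was read during 40 h treatment.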

Test [5] can be described thus: A CellTox Green Cytotoxicity Assay to monitor cytotoxicity in HepG2 cells - 0 hour (AID 1224882). Also: nearly all actives have a fitted effect of over 35% in size. The gist of the method: as §1
The nature of test [6]: A CellTox Green Cytotoxicity Assay to monitor cytotoxicity in HepG2 cells - 32 hour (AID 1224883). Also: nearly all actives have a fitted effect of over 50% in size. The essentials: as §1
Test [7] in a line: A CellTox Green Cytotoxicity Assay to monitor cytotoxicity in HEK293 cells - 8 hour (AID 1224884). Also: nearly all actives have a fitted effect of over 35% in size. The gist of the method:
as §3

A short description of test [8]: qHTS RealTime-Glo MT Cell Viability Assay in HepG2 cells - 16 hour (AID 1224885). Also: nearly all actives have a fitted effect of over 50% in size. The essentials: (§4)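 Tox21 10K library screened in qHTS format on HepG2 cells carrying RealTime-Glo reagents. Compounds were added after a 5 h preincubation, and the luminescent signal from continuous culture was measured repeatedly during 40 h treatment.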
A short description of test [9]: qHTS RealTime-Glo MT Cell Viability Assay in HEK293 cells - 24 hour (AID 1224886). Also: top concentration of the series differs between compounds; nearly all actives have a fitted effect of over 50% in size. The gist of the method: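 Luminescence generated by NanoLuc from substrate produced by living HEK293 cells served as the viability signal. Each value reflects the reading at its stated time point during continuous 40 h compound exposure at 37 C.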
Test [10] is described as follows: qHTS RealTime-Glo MT Cell Viability Assay in HEK293 cells - 8 hour (AID 1224887). Also: top concentration of the series differs between compounds; nearly all actives have a fitted effect of over 50% in size. The essentials: as §2
A short description of test [11]: A CellTox Green Cytotoxicity Assay to monitor cytotoxicity in HEK293 cells - 16 hour (AID 1224888). Also: nearly all actives have a fitted effect of over 35% in size. The gist of the method:
as §3

Test [12] is described as follows: qHTS RealTime-Glo MT Cell Viability Assay in HepG2 cells - 0 hour (AID 1224889). Also: nearly all actives have a fitted effect of over 50% in size. The essentials: as §4
Test [13] is described as follows: A CellTox Green Cytotoxicity Assay to monitor cytotoxicity in HepG2 cells - 8 hour (AID 1224890). Also: nearly all actives have a fitted effect of over 45% in size. The gist of the method: as §1
Test [14] in a line: qHTS assay to identify small molecule antagonists of the estrogen receptor alpha (ER-alpha) signaling pathway using the BG1 cell line in the presence of 0.1 nM 17-beta-estradiol - cell viability counter screen (AID 1259241). Also: nearly all actives have a fitted effect of over 40% in size. The essentials:
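Viability in VM7Luc4E2 cells after 22 hr compound exposure under 0.1 nM 17beta-estradiol stimulation, by CellTiter-Fluor.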

The nature of test [15]: qHTS assay to identify small molecule antagonists of the androgen receptor (AR) signaling pathway using the MDA cell line in the presence of 0.5 nM R1881 - cell viability counter screen (AID 1259242). Also: nearly all actives have a fitted effect of over 45% in size. The gist of the method: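 MDA-kb2 cells (human breast carcinoma, stably carrying MMTV-luciferase reporter) were exposed to compounds with 0.5 nM R1881 (final) for 16 hr at 37C, 0% CO2; viability then read as live-cell protease fluorescence (CellTiter-Fluor, 30 min) in the same wells.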

The nature of test [16]: qHTS assay to identify small molecule phospholipidosis (PLD) inducers (AID 1259344; active = well fitted curve in the direction sought with a large enough effect; an effect the other way counts as inactive or inconclusive). The gist of the method:
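Phospholipidosis is scored by imaging LipidTOX-stained pits in HepG2 cells exposed to compound for 24 h at 37 C; pit counts and integrated intensities per well and per cell serve as outputs.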

The nature of test [17]: qHTS assay to identify small molecule HDAC inhibitors - cell viability counter screen (AID 1259365). The gist of the method:
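Cytotoxicity was gauged in wild-type HCT-116 cells after a brief 2hr treatment with DMSO-dissolved compounds at 37C and 5% CO2, using CellTiter-Glo luminescence developed for 30min at room temperature.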

The target in test [18] is Estrogen receptor (Homo sapiens) (UniProt P03372). In words: qHTS assay to identify small molecule antagonists of the estrogen receptor alpha (ER-alpha) signaling pathway using the BG1 cell line in the presence of 0.1 nM 17-beta-estradiol (AID 1259244). Also: nearly all actives have a fitted effect of over 50% in size. The essentials:
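VM7Luc4E2 cells (endogenous full-length ER-alpha, stable 4xERE-luciferase) were grown 5 days in phenol red-free medium with charcoal-stripped FBS, then exposed 22 h at 37C to compounds plus 0.1 nM (final) 17beta-estradiol; ONE-Glo luminescence read-out.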

Test [19] can be described thus: qHTS assay to identify small molecule HDAC inhibitors (AID 1259364). Also: nearly all actives have a fitted effect of over 45% in size. Also: potency is read from the fitted curve at half-maximal effect. The essentials: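 Wild-type HCT-116 cells were plated overnight, exposed to compounds for 2 h at 37 °C, then given HDAC-Glo class I/II luminogenic reagent for 30 min at room temperature before luminescence was read.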

Estrogen receptor (Homo sapiens), sequence (P03372 whole entry, looked up): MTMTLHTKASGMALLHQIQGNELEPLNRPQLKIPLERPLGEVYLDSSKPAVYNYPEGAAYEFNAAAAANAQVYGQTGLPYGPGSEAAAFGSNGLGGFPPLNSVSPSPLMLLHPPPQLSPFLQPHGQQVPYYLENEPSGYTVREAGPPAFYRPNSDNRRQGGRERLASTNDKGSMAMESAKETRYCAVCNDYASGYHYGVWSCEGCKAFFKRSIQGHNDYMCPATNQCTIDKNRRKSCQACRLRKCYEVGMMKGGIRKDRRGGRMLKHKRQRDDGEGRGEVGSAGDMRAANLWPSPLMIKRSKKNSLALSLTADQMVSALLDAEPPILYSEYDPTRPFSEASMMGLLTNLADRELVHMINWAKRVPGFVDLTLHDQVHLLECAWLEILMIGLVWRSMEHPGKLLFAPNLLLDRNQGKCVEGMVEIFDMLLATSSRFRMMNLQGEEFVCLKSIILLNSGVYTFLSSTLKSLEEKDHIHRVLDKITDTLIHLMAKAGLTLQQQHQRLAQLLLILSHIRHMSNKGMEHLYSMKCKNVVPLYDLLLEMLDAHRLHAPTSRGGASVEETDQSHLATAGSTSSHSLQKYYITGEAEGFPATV

As for `CC(=O)Nc1ccc(OCCOCCOc2ccc(NC(C)=O)cc2)cc1`, the Potency entry in test [1], in test [2], in [3], in test [4], in test [5] and in [6] was “inactive” in each case. In addition, the Potency entry in [7], in test [11], in test [12], in test [13] and in [16] was “inactive” in each case. Further, the outcome in [8], in test [9], in test [10], in test [14], in [15] and in test [17] was inactive.
On to `C=CC(C)(CCC=C(C)C)OC(=O)C(C)C` (configuration not stated), for which the Potency entry in [1], in [2], in test [3], in [4], in test [5] and in test [6] was “inactive” throughout. For the same compound, the Potency entry in test [7], in [11], in [12] and in test [13] was “inactive” in each case. Also, the compound was classed as inactive in test [8], in test [9], in test [10], in test [14], in test [15] and in test [18]. For the same compound, in test [17], the result was inactive.
`CCCOc1ccc(C(=O)OCCN(CC)CC)cc1N`: the Potency result in [1], in test [2], in test [3], in [4], in test [5] and in test [6] was “inactive” in each case. Besides, the Potency entry in test [7], in [11], in test [12], in test [13] and in test [16] was “inactive” throughout. In addition, the compound was classed as inactive in test [8], in test [9], in [10], in test [14], in test [15] and in test [17].
On to `CCOC(=O)c1ccc(N(C)C)cc1`, for which the Potency entry in test [1], in test [2], in test [3], in test [4], in test [5] and in [6] was “inactive” throughout. Further, the Potency result in [7], in [11], in test [12] and in test [13] was “inactive” each time. For the same compound, the result in test [8], in [9], in test [10], in test [14], in test [15] and in test [18] was inactive. Besides, the call in test [17] was inactive. Also, the Potency in test [19] was 9.69 µM (active).
For the compound `CCc1ccc(CC)cc1`, the Potency entry in test [1], in test [2], in test [3], in test [4], in test [5] and in test [6] was “inactive” throughout. The Potency result in test [7], in [11], in test [12], in test [13] and in test [19] was “inactive” throughout. Also, the compound was classed as inactive in test [8], in test [9], in test [10], in [14], in test [15] and in test [18]. For the same compound, in test [17], the result was inactive.
As to `C=CCn1cc[n+](C)c1`, the Potency entry in test [1], in test [2], in test [3], in test [4], in [5] and in test [6] was “inactive” in each case. Further, the Potency result in [7], in test [11], in test [12], in test [13] and in [19] was “inactive” each time. The result in test [8], in test [9], in test [10], in [14], in [15] and in test [18] was inactive. For the same compound, in test [17], the outcome was inactive.
Turning to `CCCCCCCCCCCCCCBr`, the Potency result in test [1], in [2], in test [3], in test [4], in test [5] and in test [6] was “inactive” each time. In addition, the Potency result in [7], in test [11], in test [12], in [13] and in test [19] was “inactive” throughout. Further, the compound was called inactive in [8], in test [9], in test [10], in [14], in [15] and in [18]. Further, the outcome in [17] was inactive.
Consider `CC(C)(C)C(=O)CC(=O)C(C)(C)C`, for which the Potency entry in [1], in test [2], in [3], in [4], in [5] and in test [6] was “inactive” in each case. In addition, the Potency entry in test [7], in [11], in test [12] and in test [13] was “inactive” each time. The result in test [8], in test [9], in test [10], in test [14], in [15] and in test [18] was inactive. Moreover, the compound was classed as inactive in test [17].
In the case of `CC[C@@]1(c2ccccc2)NC(=O)N(C)C1=O`, the Potency result in [1], in test [2], in test [3], in test [4], in [5] and in test [6] was “inactive” in each case. The Potency result in [7], in test [11], in [12], in test [13], in test [16] and in [19] was “inactive” each time. Also, the outcome in test [8], in test [9], in test [10], in test [14] and in test [15] was inactive.

The values are drawn from PubChem BioAssay (Tox21).
